Screens (PubChem)
Compounds with a hit are over-represented: about 4.7% of the library has one in this group of screens.
GDH-TPI counter: GDH-TPI coupled enzyme inhibition counter-screen; GDH-TPI coupled enzyme counterscreen, NADH absorbance; inhibition, % at 4.8 µM; 360,000 compounds, 1.2% hits; AID 588335;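 further: 0% = DMSO wells and 100% = wells lacking the enzyme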
Mtb FBA inh: Mtb fructose-bisphosphate aldolase inhibition. P9WQA3. purified M. tuberculosis FBA, fluorescence read-out. inhibition, % at 1 µM. 360,000 compounds, 2.3% hits; in the data active means inhibition above about 27%;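 further: 0% = vehicle and 100% = reference inhibitor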
Target sequence (P9WQA3 whole entry, looked up): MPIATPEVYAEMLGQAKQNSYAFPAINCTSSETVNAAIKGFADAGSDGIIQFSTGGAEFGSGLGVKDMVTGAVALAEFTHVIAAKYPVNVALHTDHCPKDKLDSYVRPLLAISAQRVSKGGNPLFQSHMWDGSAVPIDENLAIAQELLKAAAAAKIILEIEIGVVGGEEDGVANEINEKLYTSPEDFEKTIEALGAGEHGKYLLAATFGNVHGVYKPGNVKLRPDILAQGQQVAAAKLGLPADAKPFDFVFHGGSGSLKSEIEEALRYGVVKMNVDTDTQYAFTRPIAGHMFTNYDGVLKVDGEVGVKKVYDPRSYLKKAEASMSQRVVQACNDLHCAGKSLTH
DUSP3 inh: DUSP3 (human) phosphatase inhibition; inhibition, % at 13.3 µM; recombinant VHR phosphatase, pNPP absorbance; P51452; 290,000 compounds, 0.52% hits; in the data active means inhibition above about 50%
Target sequence (P51452 whole entry, looked up): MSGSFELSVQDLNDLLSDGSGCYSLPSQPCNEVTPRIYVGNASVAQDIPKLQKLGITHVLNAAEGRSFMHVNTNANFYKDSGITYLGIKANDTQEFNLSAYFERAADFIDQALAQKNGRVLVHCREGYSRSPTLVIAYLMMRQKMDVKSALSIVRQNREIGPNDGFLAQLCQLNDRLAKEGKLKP
CCHFV vOTU inh: CCHFV vOTU protease inhibition | Pep-AMC fluorescence | inhibition, % at 11.5 µM | 370,000 compounds, 0.55% hits; further: 0% = vehicle wells with enzyme and 100% = no enzyme wells
RecA intein inh: Mtb RecA intein splicing inhibition; AID 2221; P9WHJ3; 290,000 compounds, 0.75% hits; inhibition, % (no concentration beside the values); cell-free RecA intein splicing, fluorescence; in the data active means inhibition above about 30%;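 further: 0% = vehicle wells and 100% = reference inhibitor control wells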
3CLpro inhibitor: SARS-CoV 3CLpro protease inhibition | P0C6X7 | inhibition, % at 6 µM | 290,000 compounds, 0.14% hits | recombinant SARS-CoV 3CLpro, quenched FRET peptide cleavage; in the data active means inhibition above about 12%
The depositor's hits bear a star; . = no result given; + = active, no number. Unless noted, no stated cut-off is given here; in the data, active means inhibition above about 30%; inactive means the rest.

SMILES	GDH-TPI counter	Mtb FBA inh	DUSP3 inh	CCHFV vOTU inh	RecA intein inh	3CLpro inhibitor
CCOC(=S)SCC(=O)Nc1nc(-c2ccccc2)cs1	8	3	9	4	43*	-1
COc1cccc(NC(=O)c2ccc3c(O)c(S(=O)(=O)c4ccccc4)c(=O)[nH]c3c2)c1	13	1	-12	13	1	8
COC(=O)c1ccc(CC(=O)c2ccc(O)cc2O)o1	33*	-3	26	.	-1	-4
O=C(N/N=C\c1ccc(O)c([N+](=O)[O-])c1)c1ccccc1-n1cccc1	46*	-12	3	24	-2	7
CCN(CC)S(=O)(=O)c1ccc(N/N=C(\C)c2ccncc2)nc1	38*	-4	38	19	-1	-10
O=C1CC(=O)Nc2cc(S(=O)(=O)Nc3ccc(Cl)c(C(F)(F)F)c3)ccc2N1	-4	-5	-31	3	-1	2
CC(=NCCO)c1c(O)n(C2CCCCC2)c(=O)[nH]c1=O	-2	2	10	2	0	2
FC(F)(F)c1ccccc1/C=N/Nc1ccccn1	18	4	36	4	0	5
CCOC(=O)c1ccc(CC(=O)c2ccc(O)cc2O)o1	19	0	7	4	-6	-2
CC1=CC2C(C(O)CC3(C)C2CC(C)C32OCOC23COCO3)C2(C)C/C(=C\O)C(=O)C=C12 (stereo unspecified)	8	3	.	11	.	.
COc1ccccc1C(=O)NNC(=O)c1ccc(Br)o1	4	5	-13	3	2	0
CCC1S/C(=N/N=C/c2ccco2)N(Cc2ccc(F)cc2)C1=O (stereo unspecified)	34*	-1	2	0	-2	-2
O=C(/C=C/c1cccs1)Nc1nccs1	27	1	22	25	-6	5
CCOC(=O)N/N=C\c1ccc(-c2cc(Cl)ccc2Cl)o1	19	7	-5	11	2	3
CCn1c(=N)c(C(=O)NCc2cccnc2)cc2c(=O)n3cccc(C)c3nc21	.	.	26	.	.	.
CCc1ccc(C2=NN(c3ccc(S(N)(=O)=O)cc3)C(c3ccc(F)cc3)C2)cc1 (stereo unspecified)	11	+	24	-77	-33	6
CCC1CCCCN1CCCNC(=O)CCC(=O)N1CC(C)Oc2ccccc21 (stereo unspecified)	2	-3	53*	2	-3	-2
COC(=O)c1cc2c(c3c4cc(F)ccc4n(S(=O)(=O)c4cccc(C)c4)c13)C(=O)N(c1ccc(OC)cc1)C2	.	.	.	1	.	.
CN(C)c1nnnn1-c1cccc(Oc2ncc(C(F)(F)F)cc2Cl)c1	12	0	-6	8	-1	0
CC(=O)C1=C(O)C(=O)N(c2ccc(S(=O)(=O)Nc3nccs3)cc2)C1c1ccc(F)cc1 (stereo unspecified)	32*	-2	13	-11	4	1
CC(C)(C)C1=Nn2c(nnc2-c2ccc(C(C)(C)C)cc2)SC1	.	.	.	20	.	.
Cc1cccc(Cn2c(N3CCCCC3C)nc3c2c(=O)[nH]c(=O)n3C)c1 (stereo unspecified)	4	0	14	30*	0	0
O=C(Cc1ccc(Br)cc1)N/N=C/c1ccc(-c2cccc(C(=O)O)c2)o1	62*	7	29	0	-1	1
O=c1c2ccccc2oc2c1ccc1ccccc12	4	36*	.	.	.	.
COC(C(=O)N1CCC(CCC(=O)Nc2ccccc2)CC1)c1ccccc1 (stereo unspecified)	-10	-1	16	23	0	-5
SMILES	GDH-TPI counter	Mtb FBA inh	DUSP3 inh	CCHFV vOTU inh	RecA intein inh	3CLpro inhibitor
Cc1cc(N2CCN(C)CC2)nc2ccc(NC(=S)NCCC(C)C)cc12	14	6	.	-7	-2	-4
CC(=O)Nc1ccc(-c2ccnc3c2CC(C)(C(=O)NCCC(F)(F)F)O3)cc1 (stereo unspecified)	-4	7	.	5	.	.
CC(=O)C1(C(=O)NC2CCCC2)CC(c2ccccc2C(F)(F)F)=NO1 (stereo unspecified)	.	.	.	-1	.	.
CCOc1cc(/C=N/NC(=O)c2ccc(N(C)S(=O)(=O)c3ccccc3)cc2)ccc1OC	42*	1	-3	8	1	-10
N#Cc1ccc(Cn2nnc(-c3ccc(N4CCOCC4)cc3)n2)cc1	.	.	.	-9	.	.
CCOC(=O)CSc1nc2c(sc(=S)n2Cc2ccco2)c(=O)n1-c1ccccc1	33*	-2	10	-3	11	5
Cc1ccc(C(=O)Nc2ncc([N+](=O)[O-])s2)cc1	18	-14	-16	3	25	1
COc1ccc([N+](=O)[O-])cc1/C=N/NC(=O)/C(=C\c1cccs1)NC(=O)c1ccccc1	43*	-2	20	-6	0	-3
Cn1c(=O)c(-c2ccccc2)c(O)c2ccccc21	12	13	16	7	-3	6
CCCCn1c(N)c(N(CCC(C)C)C(=O)C2CC(=O)N(CCc3ccc(OC)c(OC)c3)C2)c(=O)[nH]c1=O (stereo unspecified)	8	6	.	14	-2	.
COC(=O)c1ccc(/C=N/Nc2nc3ccccc3[nH]2)cc1	14	1	13	-1	-2	1
CC1(C)CC(=O)c2cc(OCC(=O)N3CCN(Cc4ccccc4)CC3)ccc2O1	4	7	21	-14	-10	-1
Clc1ccccc1N1CCN(C2=Nc3ccccc3Sc3ccccc32)CC1	.	.	.	-4	.	.
O=C(Nc1c(C(=O)C2CC2)oc2ccccc12)c1ccc(Cl)cc1	9	1	51*	-3	-2	-5
COc1ccc(/C=C(\C#N)C(=O)Nc2cccnc2)cc1	32*	-2	-4	-15	0	-6
COc1ccc(CSc2nc(C)cc(C)c2C#N)cc1	15	2	19	-9	-2	5
O=C1C[C@@H](c2ccc(O[C@@H]3O[C@H](CO)[C@@H](O)[C@H](O)[C@H]3O)cc2)Oc2cc(O)ccc21	34*	1	5	14	-3	1
Cc1ccc(S(=O)(=O)N(C)C)cc1NC(=O)COC(=O)c1ccc2c(=O)n3c(nc2c1)CCC3	4	3	.	-4	-2	.
COc1ccc(CCCN2CCC(CN3CCNC(=O)C3=O)CC2)cc1OC	1	-1	.	1	.	.
COc1cc(/C=N/NC(=O)c2cccnc2)cc(Br)c1O	44*	2	11	16	-2	3
CC1CCCCN1N=Nc1nc2c([nH]1)c(=O)n(C)c(=O)n2C (stereo unspecified)	39*	-1	.	2	.	.
CC(CNC(=O)[C@@H](Cc1ccccc1)NC(=O)[C@H]1O[C@@H](n2cnc3c(=O)[nH]c(N)nc32)[C@H](O)[C@@H]1O)c1ccccc1 (stereo partly specified)	.	.	.	2	.	.
CCCCn1c(NC(=O)c2ccc(F)cc2)c(C#N)c2nc3ccccc3nc21	.	.	.	.	25	.
CCCCn1c(N)c(N(CCOC)C(=O)COC(=O)c2ccccc2NCCO)c(=O)[nH]c1=O	12	124*	.	-182	.	.
Cc1cccc(C)c1N1C(=O)c2ccccc2NC(=O)C1C(=O)NCC(C)C (stereo unspecified)	.	.	.	1	.	.
C/C(=N\NC(=O)c1ccccc1Cl)c1c(O)n(C2CCCCC2)c(=O)[nH]c1=O	37*	-6	15	23	1	4
COc1cc(/C=N/NC(=O)c2ccccn2)ccc1OC(=O)c1cccs1	17	2	20	11	9	3
CC1CCCN(Cc2c(O)ccc3c(=O)c(-c4ccc(Cl)cc4)coc23)C1 (stereo unspecified)	4	14	15	-18	0	1
CC1CCCN(CCCNC(=O)c2coc3nc4ccccc4nc23)C1 (stereo unspecified)	1	155*	21	-88	-20	-7
CCOC(=O)C(NC(=O)c1ccccc1)=C1C=C(C)OC(C)=C1	42*	-3	12	-4	-2	3
